Source: PubChem BioAssay (NCATS)
Records with an inconclusive call do not appear. Active and inactive are the calls of the source. Calls follow the shape of the dose curve; as a rule, active = well fitted inhibition curve with a large enough effect; inconclusive = small, poorly fitted or top-dose-only effect; inactive = no such curve, though single readings can be large or run the other way.

test system: not listed separately; assay: qHTS to identify inhibitors of the type 1 interferon - major histocompatibility complex class I in skeletal muscle: primary screen against the NCATS Mechanism Interrogation Plate v5.0 (MIPE) Libary (AID 1347411); details: iHSKM cells + IFN-b, HiBiT-tagged MHC-I luminescence, 24 h; series mostly up to 45.8 µM
In short: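 Luminescence from HiBiT-tagged endogenous HLA-B*08:01 served as the MHC class I read-out. CRISPR-engineered C25cl48 human myoblasts received 4.0 ng/ml IFN-beta plus compound for 24 hrs, with an 11-point, 1:3 series topping at 46 uM final.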
Also: nearly all actives have a fitted effect of over 65% in size.
Potency is read from the fitted curve at half-maximal effect.

SMILES	Potency
CNc1nccc(-c2cccnc2Oc2cc(C(=O)Nc3cccc(C(F)(F)F)c3)ccc2C)n1	5.87 µM (active)
Fc1cc(-c2cccc3ncc(-c4cnn(C5CCNCC5)c4)nc23)cc(F)c1CN1CCOCC1	11.7 µM (active)
CN1CC[C@@H](c2c(O)cc(O)c3c(=O)cc(-c4ccccc4Cl)oc23)[C@@H](O)C1	0.739 µM (active)
COC(=O)c1ccc2c(C(=Nc3ccc(N(C)C(=O)CN4CCN(C)CC4)cc3)c3ccccc3)c(O)[nH]c2c1	16.5 µM (active)
Cc1ccc(CN2CCNCC2)cc1NC(=O)CNc1ccc(F)c(F)c1	inactive
COc1ccc(C(=O)CC2(O)C(=O)Nc3c(Cl)ccc(Cl)c32)cc1 (configuration not stated)	inactive
C=CC(=O)Nc1cc2c(Nc3ccc(F)c(Cl)c3)ncnc2cc1C#CC(C)(C)N1CCN(C)CC1	8.29 µM (active)
Cc1cc(Nc2nc(N[C@@H](C)c3ccc(F)cc3)c(C#N)cc2F)n[nH]1	2.08 µM (active)
C=CC(=O)Nc1cccc(Oc2nc(Nc3ccc(N4CCN(C)CC4)cc3)ncc2Cl)c1	16.5 µM (active)
Cc1cc(Nc2cc(NC(=O)c3c(Cl)cccc3Cl)ccn2)nc(N)n1	4.66 µM (active)
COC(=O)C1=C(C)NC(C)=C(C(=O)OCCN2CCN(C(c3ccccc3)c3ccccc3)CC2)C1c1cccc([N+](=O)[O-])c1 (configuration not stated)	inactive
C#Cc1cccc(Nc2ncnc3cc(OC)c(OCCCCCCC(=O)NO)cc23)c1	1.65 µM (active)
O=C(O)C1(Cc2cccc(Nc3nccs3)n2)CCC(Oc2cccc(Cl)c2F)CC1 (configuration not stated)	inactive
CN(C)CC(C)(C)CNc1nn2c(-c3ccccc3)nnc2cc1C1CCC1	inactive
COc1ccc2c(OCc3nnc4ccc(-c5ccccc5)nn34)ccnc2c1	inactive
COC(=O)C[C@](O)(CCCC(C)(C)O)C(=O)O[C@@H]1C(OC)=C[C@]23CCCN2CCc2cc4c(cc2[C@H]13)OCO4	0.093 µM (active)

SMILES	Potency
Clc1ccc2ncc(-c3cccc(NC4CNC4)n3)n2c1	inactive
OCc1ccc(-c2ccc(-c3ccc(CO)s3)o2)s1	33 µM (active)
CCOC(=O)C1=C(C)NC2=C(C(=O)CC(C)(C)C2)C1c1ccc(-c2ccccc2)cc1 (configuration not stated)	3.3 µM (active)
CC(C)(C)c1cc(NC(=O)Nc2ccc(-c3cn4c(n3)sc3cc(OCCN5CCOCC5)ccc34)cc2)no1	inactive
Cc1cc(CN2CCN(c3c(Br)cnc4nc(-c5ccc(N6CCN(C)CC6)cc5)[nH]c34)CC2)no1	6.58 µM (active)
O=C1CCC[C@@H]2[C@H]3CCC[N+]4([O-])CCC[C@@H](CN12)[C@@H]34 (some centres not stated)	inactive
O=C(NCCCNc1nc(Nc2cccc(NC(=O)N3CCCC3)c2)ncc1I)c1cccs1	inactive
Cc1ccc(C(=O)Nc2cccc(C(F)(F)F)c2)cc1-c1ccc2nc(NCCN3CCOCC3)ncc2c1	5.87 µM (active)
Cc1cc(Nc2cc(N3CCN(C)CC3)nc(Sc3ccc(NC(=O)C4CC4)cc3)n2)n[nH]1	inactive
COc1cc(-c2nn(C3CCC(N4CCN(C(C)=O)CC4)CC3)c3ncnc(N)c23)ccc1NC(=O)c1cc2ccccc2n1C (configuration not stated)	inactive
C[C@@H](Oc1cc(-c2cnn(C3CCNCC3)c2)cnc1N)c1c(Cl)ccc(F)c1Cl	14.7 µM (active)
CC(C)c1cnn2c(NCc3ccccc3)cc(N[C@@H](CO)[C@H](O)CO)nc12	0.186 µM (active)
Nc1ccccc1NC(=O)c1ccc(CNc2nccc(-c3cccnc3)n2)cc1	7.39 µM (active)
Cc1ccc(C(N)=O)cc1Nc1nccc(-c2cn(C(C)C)c3cnccc23)n1	8.29 µM (active)
O=C(O)Cn1nnc(-c2cc(N3CCC(Oc4cc(F)ccc4Br)CC3)no2)n1	inactive
C=CC(=O)Nc1cc2c(Nc3ccc(F)c(Cl)c3)ncnc2cc1OCCCN1CCOCC1	11.7 µM (active)

molecular target: Calcium and integrin-binding protein 1 (Homo sapiens) (UniProt Q99828); assay: Confirmatory qHTS for Identification of Calcium Integrin Binding Protein 1 (CIB1) Competitor (AID 1508617); details: CIB1 binding competition assay, biochemical qHTS; series mostly up to 114 µM
In short: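 Fluorescence polarization competition: CIB1-GST (1 uM final) in 5 mM HEPES pH 7.4, 125 mM NaCl, 5 mM CaCl2, 0.01% Tween20 preincubated 15 min RT with compound (up to 114 uM), then FITC-alphaIIb peptide (100 nM) added, 15 min RT.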

Chain of Calcium and integrin-binding protein 1 (Homo sapiens) (Q99828 whole entry, looked up): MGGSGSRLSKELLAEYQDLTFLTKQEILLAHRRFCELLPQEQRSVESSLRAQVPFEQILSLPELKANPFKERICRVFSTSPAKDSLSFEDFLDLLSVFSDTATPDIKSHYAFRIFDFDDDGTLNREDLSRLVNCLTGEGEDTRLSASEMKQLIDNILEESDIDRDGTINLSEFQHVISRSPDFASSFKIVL

SMILES	Potency
CC(=O)Nc1sc2c(c1-c1nc3ccccc3s1)CNC2	inactive
CC(C)(O)CCc1ccc(OCc2cc(-c3cccc(OC(F)F)c3)c3ncccc3c2)cc1	inactive
OCc1ccc(-c2ccc(-c3ccc(CO)s3)o2)s1	inactive
Cc1coc2c1C(=O)C(=O)c1c-2ccc2c1CCCC2(C)C	39.8 µM (active)
Cn1cc(-c2[nH]c3cc(NC(=O)[C@H](N)C4CCCCC4)cc4c3c2C=NNC4=O)cn1	50.1 µM (active)
